According to PubChem BioAssay (NCI):
The panel holds about 79,000 compounds, 15% with a hit somewhere; the sample as a whole holds those more often. The source made the active and inactive calls. Cut-off read from the data, not from the text of the source: active = growth inhibition above about 70%; inactive = the rest.

How the values were obtained:
[1] = NCI Yeast Anticancer Drug Screen. Data for the rad50 strain (AID 155);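 note: 0% = growth of vehicle-only cultures of the same strain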; conditions: S. cerevisiae rad50 strain growth inhibition, active compounds read high
Procedure, shortened: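 Growth of the mutant yeast was measured after compound exposure and referenced to vehicle-treated cultures.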

[2] = NCI Yeast Anticancer Drug Screen. Data for the mec2-1 strain (AID 157); conditions: S. cerevisiae mec2-1 strain, active compounds read high
Procedure, shortened: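 Compounds were applied to mec2-1 yeast cells. Their growth was then compared with that of vehicle-treated cultures to give growth inhibition.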

[3] = NCI Yeast Anticancer Drug Screen. Data for the sgs1 mgt1 strain (AID 161);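 note: 0% = growth of cultures given vehicle only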; conditions: S. cerevisiae sgs1 mgt1 strain, active compounds read high
Procedure, shortened: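 Percent growth inhibition was derived by comparing compound-exposed mutant yeast with vehicle-exposed cultures. The strain carries alterations in DNA damage repair.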

[4] = NCI Yeast Anticancer Drug Screen. Data for the cln2 rad14 strain (AID 165);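 note: 0% = growth equal to vehicle treated cultures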; conditions: S. cerevisiae cln2 rad14 strain, active compounds read high
Procedure, shortened: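 Strain: cln2 rad14 yeast, altered in cell cycle control and DNA damage repair. Read-out: growth inhibition vs vehicle.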

[5] = NCI Yeast Anticancer Drug Screen. Data for the bub3 strain (AID 167); conditions: S. cerevisiae bub3 mutant strain, active compounds read high
Procedure, shortened: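 Whole-cell yeast assay. The mutant strain was incubated with compounds, and growth inhibition was determined by comparison with vehicle-treated cells.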

[6] = NCI Yeast Anticancer Drug Screen. Data for the mlh1 rad18 strain (AID 175); conditions: S. cerevisiae mlh1 rad18 strain growth inhibition, active compounds read high
Procedure, shortened: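 A repair-deficient yeast strain is exposed to test compound, and growth is scored relative to vehicle-treated controls.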

[7] = at 5.0 µM (retest, dose inferred, filed as 0.5)
[8] = at 50.0 µM (retest, dose inferred, filed as 5.0)

Measured: growth inhibition

COc1ccc2sc3c(C)ccc(NCC4CCCN5CCCCC45)c3c(=O)c2c1 (stereo unspecified)
active: [1]; [8] 81% | [1]; at 50.0 µM 97.2% | [2]; [8] 88% | [2]; at 50.0 µM 99.6% | [3]; [8] 76% | [3]; at 50.0 µM 99.3% | [4]; [8] 85% | [4]; at 50.0 µM 99.2% | [5]; [8] 92% | [5]; at 50.0 µM 99.5% | [6]; [8] 81% | [6]; at 50.0 µM 99.4%
inactive: [1]; [7] 42% | [2]; [7] 12% | [3]; [7] 32% | [4]; [7] 16% | [5]; [7] 21% | [6]; [7] 27%

O=C(NCCCl)N1CCC(CN=c2cc3n(-c4ccc(Cl)cc4)c4ccccc4nc-3cc2Nc2ccc(Cl)cc2)CC1
active: [1]; [8] 99% | [1]; at 50.0 µM 98.6% | [2]; [8] 99% | [2]; at 50.0 µM 98.5% | [3]; [8] 99% | [3]; at 50.0 µM 98.7% | [4]; [8] 99% | [4]; at 50.0 µM 98.3% | [5]; [8] 99% | [5]; at 50.0 µM 98.4% | [6]; [8] 98% | [6]; at 50.0 µM 99%
inactive: [1]; [7] -33% | [2]; [7] -5% | [3]; [7] -22% | [4]; [7] -56% | [5]; [7] -11% | [6]; [7] -34%

CCCCCCN(CCCCCC)CCC(=O)c1ccc2cc(Cl)c3ccccc3c2c1
active: [1]; [8] 90% | [1]; at 50.0 µM 78.4% | [2]; [8] 95% | [2]; at 50.0 µM 82% | [3]; [8] 95% | [3]; at 50.0 µM 78.2% | [4]; [8] 88% | [5]; [8] 94% | [6]; [8] 91% | [6]; at 50.0 µM 87.8%
inactive: [1]; [7] 29% | [2]; [7] -28% | [3]; [7] 33% | [4]; [7] 3% | [4]; at 50.0 µM 31.8% | [5]; [7] 5% | [5]; at 50.0 µM 33.2% | [6]; [7] 17%

C/C(=N\NC(=S)Nc1ccc([N+](=O)[O-])cc1)c1nc2ncccc2[nH]1
inactive: [1]; [7] -8% | [2]; [7] -22% | [2]; at 50.0 µM 61% | [3]; [7] -14% | [3]; at 50.0 µM 62.2% | [4]; [7] 5% | [4]; at 50.0 µM 67.2% | [5]; [7] -35% | [6]; [7] 4% | [6]; at 50.0 µM 60.1%
active: [1]; [8] 71% | [1]; at 50.0 µM 72.3% | [2]; [8] 89% | [3]; [8] 70% | [4]; [8] 93% | [5]; [8] 95% | [5]; at 50.0 µM 75.5% | [6]; [8] 92%

COc1ccc(C2CC(c3c(O)ccc4ccccc34)=NN2)cc1OC (stereo unspecified)
inactive: [1]; [7] -4% | [2]; [7] -3% | [3]; [7] -6% | [4]; [7] -11% | [5]; [7] 8% | [6]; [7] -1%
active: [1]; [8] 97% | [1]; at 50.0 µM 89.2% | [2]; [8] 97% | [2]; at 50.0 µM 91.8% | [3]; [8] 97% | [3]; at 50.0 µM 90.4% | [4]; [8] 97% | [4]; at 50.0 µM 90.2% | [5]; [8] 96% | [5]; at 50.0 µM 90.5% | [6]; [8] 97% | [6]; at 50.0 µM 89.7%

O=[N+]([O-])c1cc(CNCCO)c(O)c2ncccc12
active: [1]; [7] 99% | [1]; [8] 99% | [1]; at 50.0 µM 98.7% | [2]; [7] 100% | [2]; [8] 99% | [2]; at 50.0 µM 99.3% | [3]; [7] 99% | [3]; [8] 99% | [3]; at 50.0 µM 99.2% | [4]; [7] 95% | [4]; [8] 98% | [4]; at 50.0 µM 97.9% | [5]; [7] 99% | [5]; [8] 99% | [5]; at 50.0 µM 99% | [6]; [7] 99% | [6]; [8] 99% | [6]; at 50.0 µM 98.8%

NC(=O)CCSC(=S)N1CCOCC1
inactive: [1]; [7] -2% | [1]; [8] -16% | [1]; at 50.0 µM -8.55% | [2]; [7] -5% | [2]; [8] -2% | [2]; at 50.0 µM -16.6% | [3]; [7] -3% | [3]; [8] 4% | [3]; at 50.0 µM -8.35% | [4]; [7] 4% | [4]; [8] -2% | [4]; at 50.0 µM 29.1% | [5]; [7] 39% | [5]; [8] -5% | [5]; at 50.0 µM -1.85% | [6]; [7] 1% | [6]; [8] 2% | [6]; at 50.0 µM -17.4%
